Measured values: PubChem BioAssay (Tox21)
Results filed as inconclusive are left out. Calls of active or inactive are those of the source. Unless noted, calls follow the shape of the dose curve; as a rule, active = well fitted curve in the direction sought with a large enough effect in the repeat runs; inconclusive = weak or mixed curves; inactive = no such curve, though single readings can be large; an effect the other way counts as inactive or inconclusive.

Key:
[1] = qHTS assay for small molecules that induce genotoxicity in human embryonic kidney cells expressing luciferase-tagged ATAD5 (AID 651632); settings: HEK293T ATAD5-luciferase induction, 16 h; series mostly up to 83.3 µM; also: nearly all actives have a fitted effect of over 15% in size
Procedure, shortened: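 A rise in luciferase signal from ATAD5-tagged HEK293T cells marks genetic stress. Cells were exposed to compounds for 16 hr at 37C, 5% CO2, then luciferase was quantified after a 30 min room-temperature incubation with Amplite.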

[2] = qHTS assay for small molecule agonists of the p53 signaling pathway - cell viability (AID 651633; calls by dose curve;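 also: p53RE-bla HCT reporter cells with a stable beta-lactamase p53 reporter; nearly all actives have a fitted effect of over 30% in size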); settings: p53RE-bla HCT-116 viability, ATP luminescence, 16 h; series mostly up to 83.3 µM
Procedure, shortened: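 p53RE-bla cells, seeded at 4,000 per well and rested 5 h at 37 C/5% CO2, received compounds in DMSO for 16 h at 37 C. CellTiter-Glo was then added, and luminescence was read after 30 min at room temperature to gauge cytotoxicity.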

[3] = qHTS assay for small molecule disruptors of the mitochondrial membrane potential - cell viability (AID 720634; calls by dose curve;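 also: human HepG2 liver cancer cells; nearly all actives have a fitted effect of over 20% in size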); settings: HepG2 viability, ATP luminescence (CellTiter-Glo), 1 h; series mostly up to 83.2 µM
Procedure, shortened: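 Cytotoxicity was quantified from ATP content by CellTiter-Glo luminescence in the same wells as the MMP dye read-out. HepG2 (2,000 cells/well) were plated overnight and exposed to compounds for 1 hr at 37 C.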

[4] = qHTS assay to test for compound auto fluorescence at 590 nm (red) in HepG2 cells (AID 720674); settings: HepG2 autofluorescence, red 540/590 nm, 1 h; series mostly up to 91.3 µM
Procedure, shortened: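 Compound auto-fluorescence is scored relative to Rose Bengal sodium, measured at 540/590 nm in live HepG2 cultures after 1 hr compound contact (37 C, 5% CO2).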

[5] = qHTS assay to test for compound auto fluorescence at 535 nm (green) in HepG2 cells (AID 720675); settings: green autofluorescence 485/535 nm, 1 h; series mostly up to 91.3 µM
[6] = qHTS assay to test for compound auto fluorescence at 460 nm (blue) in HEK293 cells (AID 720678); settings: blue autofluorescence 405/460 nm; series mostly up to 91.3 µM
Procedure, shortened: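 Intrinsic compound fluorescence is recorded in live HEK293 cultures after overnight incubation at 37C, 5% CO2, using excitation 405 nm and emission 460 nm. Values are referenced to triamterene.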

[7] = qHTS assay to test for compound auto fluorescence at 590 nm (red) in HEK293 cells (AID 720679); settings: red autofluorescence 540/590 nm; series mostly up to 91.3 µM
Procedure, shortened: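 Red autofluorescence, HEK293 cells: 2,000 cells/well; attach 4-5 hr 37C; add 23 nL cpd or DMSO; incubate o/n 37C 5% CO2; read Ex540/Em590; Rose Bengal sodium reference.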

[8] = qHTS assay to test for compound auto fluorescence at 535 nm (green) in HEK293 cells (AID 720680); settings: green autofluorescence 485/535 nm; series mostly up to 91.3 µM
[9] = qHTS assay to test for compound auto fluorescence at 460 nm (blue) in HEK293 cell free culture (AID 720681); settings: cell-free medium, autofluorescence 405/460 nm (blue); series mostly up to 91.3 µM
Procedure, shortened: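 Test compounds were pinned into cell-free culture medium (DMEM with 10% FBS) and fluorescence was read directly at Ex/Em 405/460 nm. Signals were expressed as fluorescence equivalents of triamterene, with DMSO vehicle as control.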

[10] = qHTS assay to test for compound auto fluorescence at 535 nm (green) in HEK293 cell free culture (AID 720682); settings: cell-free medium, green autofluorescence 485/535 nm, stronger effect = higher value; series mostly up to 91.3 µM
Procedure, shortened: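 Steps: dispense DMEM/10% FBS into empty wells; pin in compound or DMSO; measure fluorescence at 485/535 nm. Values are fluorescein equivalents.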

[11] = qHTS assay to test for compound auto fluorescence at 590 nm (red) in HEK293 cell free culture (AID 720683); settings: cell-free medium autofluorescence, Ex540/Em590 red; series mostly up to 91.3 µM
Procedure, shortened: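 Tox21 10K library compounds were pinned into cell-free DMEM with 10% FBS and fluorescence was read at excitation 540 nm. Activity is expressed as Rose Bengal sodium equivalency.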

[12] = qHTS assay to test for compound auto fluorescence at 590 nm (red) in HepG2 cell free culture (AID 720684); settings: cell-free medium autofluorescence, red 540/590 nm; series mostly up to 91.3 µM
Procedure, shortened: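 Readout: intrinsic compound fluorescence at 590 nm emission after 540 nm excitation, scaled to Rose Bengal sodium. Matrix was cell-free MEM with 10% FBS; DMSO vehicle wells served as control.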

[13] = qHTS assay to test for compound auto fluorescence at 460 nm (blue) in HepG2 cell free culture (AID 720685); settings: Cell-free culture medium, blue autofluorescence 405/460 nm; series mostly up to 91.3 µM
Procedure, shortened: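 Cell-free plates of MEM plus 10% FBS received 23 nL compound or DMSO vehicle; blue-channel (405/460 nm) intensity scored against triamterene as reference fluorophore.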

[14] = qHTS assay to test for compound auto fluorescence at 535 nm (green) in HepG2 cell free culture (AID 720686); settings: Cell-free medium, green autofluorescence 485/535 nm; series mostly up to 91.3 µM
[15] = qHTS assay to test for compound auto fluorescence at 460 nm (blue) in HepG2 cells (AID 720687); settings: autofluorescence 405/460 nm, 1 h; series mostly up to 91.3 µM
Procedure, shortened: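 Cells (2,000/well in MEM with 10% FBS) attached overnight at 37 C, then were exposed to compound or DMSO for 1 hr at 37 C, 5% CO2. Fluorescence read at Ex/Em 405/460 nm, expressed as triamterene-equivalent signal.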

[16] = target: Glucocorticoid receptor (Homo sapiens) (UniProt P04150); assay: qHTS assay to identify small molecule agonists of the glucocorticoid receptor (GR) signaling pathway (AID 720691; active = well fitted activation curve with a large enough effect in the signal ratio in the repeat runs, not every such curve was filed as active; the % refers to the signal ratio); settings: GR-bla HeLa, beta-lactamase reporter ratio, 18 h; series mostly up to 62.4 µM
Procedure, shortened: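 Agonist-mode qHTS in HeLa cells stably expressing a glucocorticoid-response-element beta-lactamase reporter. Fluorescence intensity read with FRET substrate (2 h, room temperature) after 18 h compound treatment at 37 C.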

[17] = target: Glucocorticoid receptor (Homo sapiens) (UniProt P04150); assay: qHTS assay to identify small molecule antagonists of the glucocorticoid receptor (GR) signaling pathway (AID 720692; active = well fitted inhibition curve with a large enough effect in the signal ratio in the repeat runs, not every such curve was filed as active; the % refers to the signal ratio); settings: GR-bla HeLa, beta-lactamase FRET ratio, dexamethasone-stimulated, 18 h; series mostly up to 58.5 µM
Procedure, shortened: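 Inhibition of dexamethasone-driven (5 nM final) beta-lactamase expression was measured in GRE-reporter HeLa cells over 18 h at 37C. Fluorescence was read after 2 h with the B/G FRET substrate at room temperature.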

[18] = qHTS assay for small molecules that induce genotoxicity in human embryonic kidney cells expressing luciferase-tagged ATAD5 - cell viability (AID 651634; calls by dose curve; also: nearly all actives have a fitted effect of over 25% in size); settings: HEK293T ATAD5-luc cells viability, CellTiter-Fluor, 15.5 h; series mostly up to 83.3 µM
Procedure, shortened: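 Cytotoxicity counter-readout: after 15.5 hr compound treatment at 37C, live-cell protease activity in ATAD5-luciferase HEK293T cells measured by CellTiter-Fluor fluorescence, 30 min development at 37C.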

[19] = qHTS assay for small molecule disruptors of the mitochondrial membrane potential (AID 720635); settings: HepG2 mitochondrial membrane potential, Mito-MPS dye ratio; series mostly up to 83.2 µM; also: potency is read from the fitted curve at half-maximal effect
Procedure, shortened: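 HepG2 cells (2,000/well) attached overnight at 37C, then took compound for 1 hr at 37C, 5% CO2. Mito-MPS dye was added for 30 min; fluorescence was read at 490/535 nm (monomers) and 540/590 nm (aggregates).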
% is scaled to controls: 0 for no effect and ±100 for the full control effect.

Chain of Glucocorticoid receptor (Homo sapiens) (P04150 whole entry, looked up): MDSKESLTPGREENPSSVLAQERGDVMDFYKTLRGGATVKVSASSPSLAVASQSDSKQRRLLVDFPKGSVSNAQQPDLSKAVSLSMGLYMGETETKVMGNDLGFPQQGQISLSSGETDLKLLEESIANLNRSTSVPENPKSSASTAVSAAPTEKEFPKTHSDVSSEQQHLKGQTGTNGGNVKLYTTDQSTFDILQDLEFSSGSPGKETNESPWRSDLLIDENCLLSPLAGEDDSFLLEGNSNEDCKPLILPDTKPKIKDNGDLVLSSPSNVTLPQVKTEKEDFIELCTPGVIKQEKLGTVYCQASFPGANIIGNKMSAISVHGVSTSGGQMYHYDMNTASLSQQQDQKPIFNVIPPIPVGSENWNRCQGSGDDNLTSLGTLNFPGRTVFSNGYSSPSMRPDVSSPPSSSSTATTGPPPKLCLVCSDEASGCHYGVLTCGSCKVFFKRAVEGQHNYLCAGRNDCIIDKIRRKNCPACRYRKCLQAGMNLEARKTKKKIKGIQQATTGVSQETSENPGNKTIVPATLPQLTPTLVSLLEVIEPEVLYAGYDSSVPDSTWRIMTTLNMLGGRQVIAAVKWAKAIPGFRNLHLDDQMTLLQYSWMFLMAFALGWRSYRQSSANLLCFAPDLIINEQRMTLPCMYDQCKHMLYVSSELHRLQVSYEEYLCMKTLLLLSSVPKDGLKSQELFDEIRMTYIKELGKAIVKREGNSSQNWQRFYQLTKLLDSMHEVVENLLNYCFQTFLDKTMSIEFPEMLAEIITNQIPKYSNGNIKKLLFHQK

O=S1(=O)c2cccc3cccc(c23)N1CCCN1CCN(c2ccc(F)cc2)CC1
inactive: Potency [1] | Potency [2] | Potency [3] | outcome [4] | outcome [5] | Potency [6] | outcome [7] | outcome [8] | Potency [9] | outcome [10] | outcome [11] | outcome [12] | Potency [13] | outcome [14] | Potency [15] | Potency [16] | Potency [17]

CCCCc1cc2ccccc2c(OCCN(C)C)n1
inactive: Potency [1] | Potency [2] | Potency [18] | fluorescence, relative to Rose Bengal [4] 0.0286% [at 18.6 µM] | fluorescence, % of fluorescein control [5] 0.0129% [at 18.6 µM] | fluorescence, % of triamterene [6] 0.0451% [at 18.6 µM] | fluorescence, % of fluorescent control [7] -0.0036% [at 18.6 µM] | fluorescence, % of fluorescein [8] -0.0691% [at 18.6 µM] | fluorescence, % of fluorescent control [9] -0.0502% [at 18.6 µM] | fluorescence, % of fluorescent control [11] 0.0019% [at 18.6 µM] | fluorescence, % of Rose Bengal [12] 0.586% [at 18.6 µM] | fluorescence, % of fluorescein control [14] 0.0394% [at 18.6 µM] | fluorescence, % of fluorescent control [15] -0.0043% [at 18.6 µM]

CCOC(=O)CC(C)C
inactive: Potency [1] | Potency [2] | Potency [3] | outcome [4] | outcome [5] | Potency [6] | outcome [7] | outcome [8] | Potency [9] | outcome [10] | outcome [11] | outcome [12] | Potency [13] | outcome [14] | Potency [15] | Potency [16] | Potency [17]

NC(N)=N/N=C/c1c(Cl)cccc1Cl
inactive: Potency [1] | Potency [2] | Potency [18] | Potency [3] | outcome [4] | outcome [5] | Potency [6] | outcome [7] | outcome [8] | Potency [9] | outcome [11] | outcome [12] | Potency [13] | outcome [14] | Potency [15]

S=C(S)NCCNC(=S)S
inactive: Potency [1] | Potency [2] | Potency [18] | Potency [3] | outcome [4] | outcome [5] | Potency [6] | outcome [7] | outcome [8] | Potency [9] | outcome [11] | outcome [12] | outcome [14] | Potency [15] | Potency [17]

CN(c1nccc(=O)[nH]1)C1CCN(c2nc3ccccc3n2Cc2ccc(F)cc2)CC1
inactive: Potency [1] | Potency [2] | Potency [18] | Potency [3] | outcome [4] | outcome [5] | Potency [6] | outcome [7] | outcome [8] | Potency [9] | outcome [11] | outcome [12] | Potency [13] | outcome [14] | Potency [15]

CC(C)NCC(O)c1cc(O)cc(O)c1 (stereo not given)
inactive: Potency [1] | Potency [2] | Potency [18] | Potency [19] | outcome [4] | outcome [5] | Potency [6] | outcome [7] | outcome [8] | Potency [9] | outcome [11] | outcome [12] | Potency [13] | outcome [14] | Potency [15]

CCCCC(CC)(CO)CO
inactive: Potency [1] | Potency [2] | Potency [18] | outcome [4] | outcome [5] | Potency [6] | outcome [7] | outcome [8] | Potency [9] | outcome [10] | outcome [11] | outcome [12] | Potency [13] | outcome [14] | Potency [15]

Oc1ccc(Cc2ccccc2)cc1
active: Potency [19] 14.2 µM
inactive: Potency [1] | Potency [2] | Potency [3] | outcome [4] | outcome [5] | Potency [6] | outcome [7] | outcome [8] | Potency [9] | outcome [10] | outcome [11] | outcome [12] | Potency [13] | outcome [14] | Potency [15]

CN1CCN(C2=Nc3cc(Cl)ccc3Nc3ccccc32)CC1
inactive: Potency [1] | Potency [2] | Potency [3] | outcome [4] | outcome [5] | Potency [6] | outcome [7] | outcome [8] | Potency [9] | outcome [11] | outcome [12] | Potency [13] | outcome [14] | Potency [15] | Potency [16]

COC(Cc1ccccc1)OC
inactive: Potency [1] | Potency [2] | Potency [18] | Potency [3] | outcome [4] | outcome [5] | Potency [6] | outcome [7] | outcome [8] | Potency [9] | outcome [10] | outcome [11] | outcome [12] | Potency [13] | Potency [15] | Potency [16] | Potency [17]

CC(=O)O[C@@H]1C(=O)O[C@@H]2[C@H]1OC(=O)[C@@H]2OC(C)=O
inactive: Potency [1] | Potency [2] | Potency [18] | Potency [3] | outcome [4] | outcome [5] | Potency [6] | outcome [7] | outcome [8] | Potency [9] | outcome [10] | outcome [11] | outcome [12] | Potency [13] | outcome [14] | Potency [15] | Potency [16] | Potency [17]

OCCC1CCCCN1 (stereo not given)
inactive: Potency [1] | Potency [2] | Potency [18] | outcome [4] | outcome [5] | outcome [7] | outcome [8] | Potency [9] | outcome [10] | outcome [11] | outcome [12] | Potency [13] | outcome [14] | Potency [15] | Potency [16]

CC(=O)c1c(C)c([N+](=O)[O-])c(C(C)(C)C)c([N+](=O)[O-])c1C
active: Potency [19] 54.5 µM
inactive: Potency [1] | Potency [2] | Potency [18] | outcome [4] | outcome [7] | outcome [8] | Potency [9] | outcome [11] | outcome [12] | Potency [13] | outcome [14] | Potency [15] | Potency [16] | Potency [17]

CC(=O)SCc1ccco1
inactive: Potency [1] | Potency [2] | Potency [3] | Potency [19] | outcome [4] | outcome [5] | Potency [6] | outcome [7] | outcome [8] | Potency [9] | outcome [10] | outcome [11] | outcome [12] | Potency [13] | outcome [14] | Potency [15] | Potency [16]
